Rows were chosen to be rich in hits. Some 2.3% of all compounds tested hit in one or more screens of this group.
bovine MsrA act: activates bovine MsrA enzyme; activation, % at 10.6 µM; purified bovine MsrA, absorbance read-out; 360,000 compounds, 0.3% hits; AID 602163; in the data active means activation above about 7.5%
PP5 inh: PP5 (human) phosphatase inhibition; 320,000 compounds, 0.18% hits; inhibition, % at 6.7 µM; P53041; purified PP5c, OMFP substrate fluorescence;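 active means inhibition above the campaign's mean inhibition across all tested compounds plus 3 SD, cut at about 9.5% in these data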
Target sequence (P53041 whole entry, looked up): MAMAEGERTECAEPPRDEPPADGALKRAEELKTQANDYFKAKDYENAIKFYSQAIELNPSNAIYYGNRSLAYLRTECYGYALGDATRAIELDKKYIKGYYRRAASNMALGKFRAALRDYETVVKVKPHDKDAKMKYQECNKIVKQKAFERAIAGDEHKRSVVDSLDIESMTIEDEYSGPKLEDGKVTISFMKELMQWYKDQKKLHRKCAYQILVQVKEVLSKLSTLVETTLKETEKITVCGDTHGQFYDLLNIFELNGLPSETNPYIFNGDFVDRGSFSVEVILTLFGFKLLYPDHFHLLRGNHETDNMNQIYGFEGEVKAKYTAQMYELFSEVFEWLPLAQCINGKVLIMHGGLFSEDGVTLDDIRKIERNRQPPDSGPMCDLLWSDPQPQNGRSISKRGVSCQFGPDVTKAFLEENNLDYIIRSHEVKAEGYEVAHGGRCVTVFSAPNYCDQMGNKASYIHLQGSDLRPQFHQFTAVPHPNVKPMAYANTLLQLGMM
PP1 inh: blocks human PP1-alpha phosphatase, a PP5 counter-screen; P62136; purified PP1alpha, OMFP fluorescence; inhibition, % at 6.7 µM; 320,000 compounds, 0.9% hits; AID 2235;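 active means inhibition above the mean inhibition of all tested compounds plus 3 SD, computed separately for each screening campaign, cut at about 15% in these data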
EBNA-1 inh: blocks EBNA-1 binding to DNA; inhibition, % at 14.8 µM; 300,000 compounds, 0.34% hits; EBNA-1 DNA binding, fluorescence polarization; in the data active means inhibition above about 28%
MsrA inhibitor: inhibitors of bovine MsrA | purified bovine MsrA, absorbance read-out | 360,000 compounds, 0.75% hits | inhibition, % at 15.5 µM; in the data active means inhibition above about 4.5%
ZTA counter: ZTA (EBV) inhibition in EBNA-1 counter-screen; P03206; AID 2234; inhibition, % at 11 µM; 320,000 compounds, 0.15% hits; ZTA-DNA binding, fluorescence polarization; in the data active means inhibition above about 33%
Zta DNA confirm: confirmation of Epstein-Barr virus ZTA DNA binding inhibitors | shares compounds with ZTA counter | 320 compounds, 30% hits | inhibition, % at 11.1 µM | Zta-ZRE DNA binding, fluorescence polarization | AID 2361;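 active means mean inhibition across triplicate runs above the hit threshold derived for the original primary screen, cut at about 33% in these data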
EBNA1 counter: EBNA-1 DNA binding inhibition, counter-screen for ZTA; AID 2362; 320 tested, under 10 active; shares compounds with ZTA counter; fluorescence polarization; inhibition, % at 14.8 µM; call rule not given here
PP1 inh confirm: human PP1 phosphatase inhibition, confirmation; shares compounds with PP1 inh; purified PP1alpha, OMFP substrate fluorescence; inhibition, % at 6.7 µM; 1,900 compounds, 52% hits;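 active means mean PP1 inhibition above a set limit taken from the earlier primary screen, cut at about 15% in these data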
PP5 inh counter: PP5 phosphatase inhibition, counter-screen for PP1 inhibitors. inhibition, % at 6.7 µM. shares compounds with PP1 inh. purified PP5c, OMFP fluorescence. 1,900 compounds, 4% hits;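 active means mean PP5 inhibition over triplicate wells above about 9.5% taken from the earlier PP1 screen, limit read from the data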
Of the large screens only hits and unclear results are named; the others gave an inactive call (follow-up assays come after a bar, where shown); ! = not active in a repeat.

O=C(O)CC(C(=O)O)N1C(=O)/C(=C/c2ccc(-c3nc4ccccc4s3)o2)SC1=S (stereo unspecified)	ZTA counter 59 | Zta DNA confirm 64 | EBNA1 counter inactive
N=C1/C(=C\c2coc3ccccc3c2=O)C(=O)N=C2SC(c3ccncc3)=NN12	PP1 inh 34, ZTA counter 39 | Zta DNA confirm 63 | EBNA1 counter inactive | PP1 inh confirm 39 | PP5 inh counter inactive
CCN(CC)CCOC(=O)c1ccc(N/C=C(/C#N)c2nc(-c3cc4ccccc4oc3=O)cs2)cc1	none (no result: PP5 inh, PP1 inh, EBNA-1 inh, ZTA counter)
Cc1c(NC(=S)/C=C2\N(C)c3ccccc3C2(C)C)c(=O)n(-c2ccccc2)n1C	none
CCCN1CCN(C(=O)c2ccc(S(=O)(=O)N(C)c3ccccc3OC)cc2)CC1	none (no result: PP5 inh, PP1 inh, EBNA-1 inh, ZTA counter)
CCOC(=O)C1CCCN(Cc2ccc(OCC)cc2)C1 (stereo unspecified)	none
COc1ccc(Cl)cc1C(=O)Nc1cccc(-c2ccc3nncn3n2)c1	PP1 inh 51, ZTA counter 92 | Zta DNA confirm 118 | EBNA1 counter inactive | PP1 inh confirm 45 | PP5 inh counter inactive
Cc1ccccc1NC(=O)COC(=O)/C=C/c1cccc(C(F)(F)F)c1	none
O=C1/C(=C/c2ccc(O)cc2)SC(=S)N1Cc1cccnc1	ZTA counter 77 | Zta DNA confirm inactive | EBNA1 counter inactive
Cc1nn(CC(=O)Nc2ccc(C(=O)N3CCCCC3)cc2)c(=O)c2ccccc12	PP1 inh 23, ZTA counter 35 | Zta DNA confirm inactive | EBNA1 counter inactive | PP1 inh confirm inactive | PP5 inh counter inactive
Cc1nc(-c2ccccc2)[nH]c(=O)c1Oc1ccc(Cl)cc1Cl	none
COC(=O)CCC(=O)OC1(C)C(=O)C=C2C=C(c3ccsc3)OC=C2C1=O (stereo unspecified)	none (no result: MsrA inhibitor)
COc1cc(O)c2c(c1)OC(c1ccc(O)cc1)CC2=O (stereo unspecified)	ZTA counter 34 | Zta DNA confirm inactive | EBNA1 counter inactive
CCCCCCCCCCC[N+](C)(C)CC/C=C1/c2ccccc2Sc2ccc(Cl)cc21	PP1 inh 39, ZTA counter 40 (no result: MsrA inhibitor) | Zta DNA confirm inactive | EBNA1 counter inactive | PP1 inh confirm inactive | PP5 inh counter inactive
C#CCOCCOCCOCCNc1nc(N2CCN(C(=O)CCCCCCCCCCNC(=O)[C@@H](CCSC)n3cc(CCO)nn3)CC2)nc(N2CCN(C(=O)CCCCCCCCCCNC(=O)[C@H]([C@@H](C)CC)n3cc(CCCCN=C(N)N)nn3)CC2)n1	PP1 inh 55, ZTA counter 121 (no result: MsrA inhibitor) | Zta DNA confirm 59 | EBNA1 counter inactive | PP1 inh confirm 49 | PP5 inh counter inactive
OCCN(CCO)CC(O)Cn1c2ccccc2c2ccccc21 (stereo unspecified)	ZTA counter 61 | Zta DNA confirm inactive | EBNA1 counter inactive
CCOC(=O)Cc1csc(NC(=O)CSc2nc(C)cc(C)n2)n1	none (no result: PP5 inh, PP1 inh, EBNA-1 inh, ZTA counter)
Cc1ccc(S(=O)(=O)N(C)c2ccccc2C(=O)N2CCCC2)cc1	ZTA counter 155 | Zta DNA confirm inactive | EBNA1 counter inactive
CCC(C)Sc1cc(-c2nc3ccc(C)cn3c2NCc2ccccc2)ccc1OC (stereo unspecified)	PP1 inh 18, ZTA counter 40 | Zta DNA confirm 93 | EBNA1 counter inactive | PP1 inh confirm inactive | PP5 inh counter inactive
O=C(N/N=C/C(Cl)=C\c1ccccc1)c1cnccn1	none
CCN1CCN(Cc2ccc(NC(=O)c3ccc(C)c(NC(=O)C(=O)c4c[nH]c5ccccc45)c3)cc2C(F)(F)F)CC1	ZTA counter 40! | Zta DNA confirm inactive | EBNA1 counter inactive
Cc1ccc(C2=NS(=O)(=O)N(C)C(C(=O)NCc3ccc4c(c3)OCO4)=C2)cc1	none
CC(=O)C1=C(O)C(=O)N(c2ccc(O)cc2)C1c1cccc(F)c1 (stereo unspecified)	none
CCOc1ccc2c(=O)c(Oc3ccccc3)c(C)oc2c1	ZTA counter 139 | Zta DNA confirm inactive | EBNA1 counter inactive
CN(C)c1ccc(N/C=C/C(=O)c2ccccc2)cc1	ZTA counter 64 | Zta DNA confirm inactive | EBNA1 counter inactive
Cc1ccc(S(=O)(=O)N2CCC(C(=O)OC(C)C(=O)NCc3ccccc3)CC2)cc1C (stereo unspecified)	none
COc1cc(/C=C2/CC/C(=C/c3ccc(O)c(OC)c3)C2=O)ccc1O	none
O=C(CC1CCCC1)N[C@H](C(=O)N1CCC[C@H]1C(=O)NC1CCCC1)c1ccccc1	none (no result: bovine MsrA act, PP5 inh, PP1 inh, EBNA-1 inh, ZTA counter)
COC(=O)CSC1=C(C#N)C(c2ccc3c(c2)OCO3)C2=C(CCCC2=O)N1 (stereo unspecified)	none (no result: MsrA inhibitor)

Screening data: PubChem, The Scripps Research Institute Molecular Screening Center
